High-throughput results: PubChem, The Scripps Research Institute Molecular Screening Center
hgDAF-12 ag – activates the H. glycines DAF-12 receptor ligand-binding domain; HEK293 GAL4-hgDAF12 UAS-luciferase reporter, agonist luminescence; normalized to butyrate control; activation, % at 6.8 µM; 1.8% of 370,000 active; AID 687014;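 active means activation above a cutoff set at the mean of all screened compounds plus 3 SD, cut at about 10% in these data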;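 further: 0% = DMSO wells and 100% = sodium butyrate wells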
ssDAF12 agonist – activates DAF-12 receptor from parasite S. stercoralis; HEK293 ssDAF-12/GRIP1 lit1-tk-luc reporter, luminescence; % of 3 µM dafachronic acid response; activation, % at 6.8 µM; 1% of 370,000 active; AID 652126;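 active means activation above the mean over all tested compounds plus 3 SD, cut at about 0.9% in these data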;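 further: 0% = DMSO-only wells and 100% = 3 µM delta7-dafachronic acid wells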
hcDAF-12 act – H. contortus DAF-12 activation, primary screen; HEK293 hcDAF-12 lit1-tk-luc reporter, luminescence; 0% DMSO, 100% Δ7-dafachronic acid; activation, % at 6.8 µM; 1.4% of 370,000 active;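 active means activation above the mean of all tested compounds plus 3 SD, cut at about 5.5% in these data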;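 further: 100% = response to 3 µM Δ7-dafachronic acid high control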
DAX1 inh-1 – inhibitors of DAX1 repression of SF-1 activated StAR promoter; HEK293T StAR-luciferase reporter, SF-1/DAX-1 repression relief; inhibition, % at 6.8 µM; 1.1% of 370,000 active; AID 652010;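 active means inhibition above the mean over all tested compounds plus 3 SD, cut at about 3.6% in these data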;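 further: 0% = DAX-1 cells with DMSO and 100% = cells lacking DAX-1 with DMSO; higher inhibition means more luminescence from relief of DAX-1 repression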
DAX1 inh-2 – inhibits human nuclear receptor DAX1; P51843; HEK293 Gal4-DAX1 luciferase reporter, luminescence; inhibition, % at 6.75 µM; 0.99% of 340,000 active; AID 504766;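 active means inhibition above the mean over all tested compounds plus 3 SD, cut at about 4.2% in these data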;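 further: 0% = DAX1-transfected cells with DMSO and 100% = empty-vector control cells with DMSO; inhibition shows as a rise in luminescence from relieved DAX1 repression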
Target sequence (P51843 207-470 limits assumed): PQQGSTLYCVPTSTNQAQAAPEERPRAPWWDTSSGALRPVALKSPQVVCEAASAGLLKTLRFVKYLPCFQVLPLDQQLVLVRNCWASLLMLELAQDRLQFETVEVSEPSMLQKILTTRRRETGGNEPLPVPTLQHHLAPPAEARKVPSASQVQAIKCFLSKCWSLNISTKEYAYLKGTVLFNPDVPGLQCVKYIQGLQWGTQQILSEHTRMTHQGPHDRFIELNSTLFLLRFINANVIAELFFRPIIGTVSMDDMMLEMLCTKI
SMARCA2 activ – increases SMARCA2 function in MMTV reporter cells; 1% of 370,000 active; activation, % at 9.1 µM; MG213 cells, MMTV-luciferase reporter, dexamethasone, overnight; in the data active means activation above about 7.8%;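 further: 0% = vehicle wells and 100% = reference activator wells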
SMARCA2 act conf – SMARCA2 activation, confirmation screen; shares compounds with SMARCA2 activ; MG213 cells, MMTV-luciferase with dexamethasone, luminescence, overnight; MG213 cells expressing E1A, Rb sequestered; DMSO wells 0%, reference activator 100%; activation, % at 9.1 µM; 30% of 3,500 active;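 active means activation above its plate's cutoff, the mean activation of tested wells plus 3 SD, cut at about 7.9% in these data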
GAL4-VP16 Luc – counter-screen for SMARCA2 activators: GAL4-VP16 luciferase reporter activation. shares compounds with SMARCA2 activ. HEK293 GAL4-VP16 pG5luc reporter, luciferase luminescence; scaled: DMSO wells 0%, SAHA wells 100%. activation, % at 9.1 µM. 41% of 3,500 active. AID 686939;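 active means activation above the solvent-only control well mean plus 3 SD, averaged across control plates, cut at about 5.2% in these data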
* = called active by the depositor; . = no result given. Hits are enriched below; roughly 4.8% of the tested compounds scored in any of these assays.

SMILES | hgDAF-12 ag | ssDAF12 agonist | hcDAF-12 act | DAX1 inh-1 | DAX1 inh-2 | SMARCA2 activ | SMARCA2 act conf | GAL4-VP16 Luc
O=C(Nc1ccc(Cl)cc1Cl)O[C@@H]1CC[C@@]23CCCN2C(=O)CCC[C@H]3C1 | 0 | -2 | -1 | . | . | . | . | .
O=C(CNS(=O)(=O)c1ccccc1)OCC(=O)c1ccc(OC(=O)c2ccccc2)cc1 | -2 | -1 | -2 | 0 | 1 | 8.7* | 18* | 2
Cn1cccc1/C=N/NC(=O)c1cccnc1 | 2 | -1 | 1 | 0 | 0 | 8.3* | 1 | 1
CC(=O)Nc1cc(-c2ccc(F)cc2)cn2c(-c3ccc(F)c(Cl)c3)cnc12 | 1 | -1 | -2 | 0 | . | -1 | . | .
Fc1cccc(Cl)c1CSc1nnc2ccccn12 | 4 | -1 | 2 | 1 | 3 | 8.6* | 7 | 3
C#CCNC(=O)C[C@H]1C[C@@]2(C(=O)OC)C(=C[C@H](C3CCCC3)O[C@@H]2C)N(CCC2=CCCCC2)C1=O | 1 | -1 | -2 | 1 | . | -3 | . | .
C(=C\c1nc(N2CCCC2)c2ccccc2n1)/c1ccccc1 | 2 | -2 | 0 | -1 | -1 | 9.0* | 15* | 2
CCc1ccc(N(C(=O)c2ccco2)C(C(=O)NC2CCCC2)c2cccnc2)cc1 (configuration not stated) | 2 | 0 | 0 | 0 | -2 | -3 | . | .
O=C(CNCc1cccc2ccccc12)Nc1ccccc1[N+](=O)[O-] | 5 | 1 | 1 | 1 | -1 | 9.7* | -2 | 0
NNC(=O)c1ccc(Cn2cc(Br)cn2)o1 | 3 | -1 | -1 | 0 | 4.5* | 8.1* | -1 | 1
COc1ccc(-n2cnc(=S)[nH]c2=S)cc1 | 3 | 0 | 2 | -1 | -1 | 14* | 21* | 2
COC(=O)C(C)N1C(=O)S/C(=C\c2ccc(-c3ccc(C(=O)O)cc3C)o2)C1=O (configuration not stated) | 6 | 0 | 1 | 1 | 0 | 11* | 9.8* | 10*
COCC(=O)N1CCC(C(=O)NC2CCCc3ccccc32)CC1 (configuration not stated) | 0 | -1 | 6 | 0 | . | 4 | . | .
COC(=O)[C@]12C[C@H](CC(=O)NCCc3ccccc3OC)C(=O)N(Cc3ccco3)C1=C[C@H](COCc1ccccc1)O[C@@H]2C | 4 | -2 | -4 | -1 | . | -1 | . | .
O=C(COC(=O)c1cc[n+]([O-])cc1)Nc1ccccc1Cl | 1 | -1 | 2 | 0 | -1 | 11* | -1 | -1
CCNC(=O)CSc1nnc(-c2cccc(S(=O)(=O)N(CC)CC)c2)n1CCc1ccccc1 | -2 | -2 | 0 | 0 | 0 | 8.9* | -4 | 0
c1ccc(COCCc2cn(Cc3ccccc3)c3ccccc23)cc1 | 6 | 0 | 1 | 1 | . | -1 | . | .
O=c1c2ccccc2sc2ccccc12 | 2 | -1 | 2 | 1 | 2 | 8.5* | 7 | 5.9*
COc1ccc(C2c3[nH]c4ccccc4c3C[C@H]3C(=O)N(c4ccccc4C(=O)NCCN4CCOCC4)C(=O)N23)cc1 (some centres not stated) | 0 | 0 | 2 | 0 | -1 | 2 | . | .
O=S(=O)(Nc1ccc2oc(-c3ccccc3)nc2c1)c1ccccc1 | 3 | -2 | -1 | 0 | -2 | 1 | . | .
COc1ccc(S[C@]2(C(=O)N3CCOCC3)CC(=O)N(C(=O)/C=C/c3ccccc3)[C@@H]2c2ccc(OC)cc2)cc1 | 2 | -1 | -3 | -3 | . | -2 | . | .
Oc1ccc(Nc2nc(N3CCCC3)c3ccccc3n2)cc1 | 0 | -1 | -2 | -1 | -3 | 10* | 27* | -1
C#CCNC(=O)C[C@@H]1C(=O)N(CCc2ccc(Cl)cc2)C2=CCCCC[C@]21C(=O)OC | 2 | 0 | -3 | -1 | . | -1 | . | .
S=C1SCN(Cc2ccccc2)CN1Cc1ccccc1 | 0 | -1 | -2 | 0 | -1 | 3 | . | .
Cc1cccc(NC(=O)CCc2ccccc2)c1 | 3 | -1 | 1 | 0 | -1 | 9.2* | 5 | 2
SMILES | hgDAF-12 ag | ssDAF12 agonist | hcDAF-12 act | DAX1 inh-1 | DAX1 inh-2 | SMARCA2 activ | SMARCA2 act conf | GAL4-VP16 Luc
C/C(CC(=O)Nc1ccccn1)=N\NC(=O)c1ccc(C)cc1 | 3 | -1 | 0 | 1 | 0 | 0 | . | .
CN1CCc2c(C#N)c(N3CCOCC3)nc(NCC3CCCO3)c2C1 (configuration not stated) | -2 | -1 | 0 | 0 | . | 12* | -3 | 0
CCCOc1ccc(C(=O)Nc2ccc(N(C)C)cc2)cc1 | 3 | -1 | -2 | 0 | -1 | 1 | . | .
CCCCCN1CCCCC(NC(=O)C(C)(C)C)C1=O (configuration not stated) | -2 | -2 | -2 | -1 | . | -2 | . | .
O=C(COc1cccnc1[N+](=O)[O-])Nc1ccc2c(c1)CCC2 | 3 | -1 | -1 | 1 | 1 | 1 | . | .
CC1CCc2c(sc(NC(=O)CSc3nnc(-c4ccccc4)o3)c2C#N)C1 (configuration not stated) | 4 | -1 | -1 | 0 | 0 | 9.9* | -3 | 1
C[C@@H]1C=CCCO[C@]12C(=O)N(Cc1ccc(F)cc1)c1ccccc12 | -3 | -1 | -1 | 1 | . | -5 | . | .
CCCN1CNc2c(c(=O)[nH]c(=S)n2CCc2cccc(Cl)c2Cl)C1 | 1 | -2 | -1 | . | . | . | . | .
C=CCOC/C=C/C#CCN(Cc1ccc(OC)cc1OC)C(=O)Nc1ccccc1 | 0 | -1 | -1 | -1 | . | 0 | . | .
CCCCOc1ccc(C(=O)n2ccc3ccc(-c4ccc5ccn(Cc6ccccc6)c5c4)cc32)cc1 | 3 | -1 | -1 | -1 | . | -2 | . | .
Clc1ccc(-c2nc3ccc(Cl)cn3c2Cc2ccsc2)cc1 | 11* | -1 | 1 | 3.8* | . | 11* | 8.9* | 5
CC1CCCN(C(=O)COC(=O)c2ccc3[nH]c4c(c3c2)CCCC4)C1 (configuration not stated) | 2 | -1 | 0 | 0 | 0 | 8.1* | 4 | 4
COc1ccc2oc(C(=O)OCC(=O)N3CCCCC3C)c(C)c2c1 (configuration not stated) | 2 | -1 | -1 | 2 | 1 | 8.4* | 7 | 2
CC(C)C1N=C(NC(=O)OCc2ccccc2)NC1=O (configuration not stated) (tested in a mixture with another compound) | 3 | -1 | 1 | -1 | . | -4 | . | .
COc1ccc(N2CC(=O)N(c3ccccc3)C2=S)cc1 | 12* | 0 | 4 | 2 | 0 | 11* | 8.7* | 1
O=C(CSc1nnc(-c2ccccc2)n1-c1ccccc1)Nc1cccc2ccccc12 | 0 | 0 | 2 | -1 | . | -3 | . | .
CC(=O)N1CCn2c3ccc(C)cc3c3cccc1c32 | 3 | -1 | 0 | 1 | 3 | 8.4* | 6 | 3
